# Out of some 52,000 compounds screened, about 4,300 (8.3%) were called active. Shown is part of a subset that was picked to be rich in actives. Unmarked numbers belong to inactive results. No stated cut-off is given here; in the data, active means survival mostly below about 52% (no sharp cut-off); inactive means mostly above about 56%.
# Tested on: DeltatarO mutant
# Assay: S. aureus survival, RN4220 and DeltatarO strains – OD600, teichoic acid synthesis inhibitors, primary screen (AID 463173)
# Settings: S. aureus RN4220 wild type/DeltatarO growth, OD600, 18 h, active compounds read low, screened at 18.75 µg/mL (by protocol)
row,Compound,survival
1,O=C(CSc1oc(-c2ccco2)nc1S(=O)(=O)c1ccc(Br)cc1)c1ccc(Cl)cc1,52%
2,O=C(Nc1ccccc1C(=O)OCc1cc(=O)n2c3c(sc2n1)CCCC3)c1ccc(Cl)cc1,0% (active)
3,CC(=O)c1ccc(NC(=O)CCSc2nc(-c3ccco3)cc(C(F)(F)F)n2)cc1,46%
4,O=C(NCc1ccc(Cl)cc1)C1CCCN(C(=O)c2cnn(-c3ccc(F)cc3)c2-n2cccc2)C1 (stereo not given),73%
5,FC(F)(F)c1nnc2c3ccccc3nc(-c3ccccc3)n12,29% (active)
6,Cc1ccc(CSc2cn(CC(=O)N3CCCCCC3)c3ccccc23)cc1,84%
7,CCCOc1cccc(C(=O)N(Cc2ccc(C)o2)C2CCS(=O)(=O)C2)c1 (stereo not given),90%
8,COc1ccc(N2CCN(Cc3nc(-c4ccc(C)cc4)no3)CC2)cc1,48%
9,COc1ccc(CNC(=O)CN(c2cc(C)cc(C)c2)S(=O)(=O)c2c(C)[nH]c(=O)[nH]c2=O)cc1,86%
10,Cc1cccc(C(=O)Nc2nc3c(s2)CCCC3)c1,67%
11,CCCOc1ccc(C(=O)Nc2cccc(-c3nc4ccccc4[nH]3)c2)cc1,28% (active)
12,CCOC(=O)c1ccc(NC(=O)c2csc3c2CCCC3)cc1,36% (active)
13,Cc1ccc(OCC(=O)Nc2nonc2-c2ccc(Br)cc2)cc1,75%
14,Cc1ccc(-c2cc3c(n2-c2ccc(F)cc2)CC(C)(C)CC3=O)cc1,98%
15,CCCSc1nc2sc3c(c2c(=O)n1Cc1ccccc1)CC(C)(CC)OC3 (stereo not given),14% (active)
16,CC(C)Oc1ccc(CNC(=O)c2ccc(CS(=O)c3cccc(Cl)c3)o2)cc1 (stereo not given),52% (active)
17,CCCCC(CC)CNC(=O)c1ccc(Cn2c(=O)[nH]c3cc(OC)c(OC)cc3c2=O)cc1 (stereo not given),72%
18,O=C(Cc1ccc(F)cc1)Nc1nncs1,99%
19,COc1ccc(NC(=O)c2sc3nc[nH]c(=O)c3c2C)cc1Cl,99%
20,Cc1ccc(NC(=O)C2CCCN2S(=O)(=O)c2ccc3nc(-c4ccccc4)[nH]c3c2)cc1C (stereo not given),92%
21,Cc1ccc2nc(-c3cccc(NC(=O)CSc4ccc(Cl)cc4)c3)oc2c1,56%
22,CCOC(=O)c1ccccc1NC(=O)c1sc2ccccc2c1Cl,36% (active)
23,CCn1c(=O)c(=O)n(CC)c2cc(N3CCCCC3)c(NC(=O)c3cccc(OC)c3)cc21,85%
24,CCc1ccccc1NC(=O)CSc1nnc(-c2cc(OC)c(OC)c(OC)c2)o1,111%

row,Compound,survival
1,Fc1ccc(NCc2ccccc2-c2nnc(-c3ccccc3Cl)o2)cc1,88%
2,CCSc1ncc(Cl)c(C(=O)N(Cc2ccc(C(C)(C)C)cc2)C2CCS(=O)(=O)C2)n1 (stereo not given),42% (active)
3,COc1ccc(CNc2nc(-c3ccc(Cl)cc3)nn2C(=O)c2ccccc2)cc1,36% (active)
4,COc1ccc(N(C)C(=O)c2cn(C3CCCCC3)c(=O)c3c2c2ccccc2n3C)cc1,67%
5,CC(C)Cn1c(=O)c2ccccc2n2c(-c3ccc(Br)cc3)nnc12,94%
6,COc1ccc(NC(=O)C2CCCN(c3cnccn3)C2)c(OC)c1 (stereo not given),107%
7,CC(C)c1ccc(CNc2n[nH]c(-c3ccco3)n2)cc1,80%
8,CC1=C(c2ccc(C)c(C)c2)S(=O)(=O)N=C1N1CCC(C(=O)N2CCC(C)CC2)CC1,72%
9,Cc1ccsc1CN(C(=O)COc1ccc(Br)cc1)C1CCS(=O)(=O)C1 (stereo not given),73%
10,C=CCn1c(=O)/c(=C2/Sc3ccccc3N2CC)s/c1=C1/C(=O)NN=C1C,89%
11,Cc1nn(Cc2ccc(Cl)c(Cl)c2)c(C)c1NC(=O)c1noc2c1CCc1ccccc1-2,46% (active)
12,CCC(Oc1ccccc1)C(=O)Nc1nccs1 (stereo not given),79%
13,Cc1ccc(CNC(=O)C(C)n2ccc3cc(S(=O)(=O)N4CCCC4)ccc32)cc1 (stereo not given),102%
14,O=C(CSc1nnc(-c2ccccc2)c(-c2ccccc2)n1)Nc1ccccc1Cl,75%
15,COc1ccc(N2CCN(C(=O)CCc3c(C)nc4cc(-c5ccc(OC)cc5OC)nn4c3C)CC2)cc1,104%
16,COc1ccccc1/C=C(\C#N)c1nc(-c2cc3ccccc3oc2=O)cs1,56% (active)
17,COc1cc(OC)cc(-c2nc(-c3cccc(C)c3)no2)c1,-3% (active)
18,CC(C)(C)NS(=O)(=O)c1ccc2nc(NC(=O)c3cccnc3)sc2c1,86%
19,COC(=O)CN1C(=O)CSc2ccc(S(=O)(=O)Nc3cccc(C)c3C)cc21,63%
20,O=C(Cn1cc(C(=O)C2CCCCC2)c2ccccc21)Nc1ccccc1Cl,76%
21,COc1ccc(S(=O)(=O)n2nc(C)c(S(=O)(=O)N3CCC(C)CC3)c2C)cc1OC,70%
22,Cn1nnnc1SCCNCc1ccccc1OCc1ccc(Cl)cc1Cl,63%
23,CCc1ccc(CNC(=O)C(C)n2ccc3cc(S(=O)(=O)N4CCCCCC4)ccc32)cc1 (stereo not given),94%
24,Cc1ccc(NC(=O)C(Cc2ccccc2)NS(=O)(=O)c2ccc3c(c2)c(=O)n(C)c(=O)n3C)cc1 (stereo not given),64%

row,Compound,survival
1,Cn1ncc2nc(SCC(=O)Nc3ccc(Br)cc3F)n(Cc3ccccc3)c(=O)c21,29% (active)
2,CCCOc1ccc(C(=O)Nc2ccc(-c3cc4ccccc4oc3=O)c(C)c2)cc1,71%
3,CCOc1ccc(-c2ncccc2O)cc1,105%
4,CC(C)c1ccc2occ(CC(=O)Nc3cccc(C(F)(F)F)c3)c2c1,0% (active)
5,CN1C(=O)c2ccccc2Sc2ccc(NC(=O)NCc3cccc(Cl)c3)cc21,78%
6,COc1cccc(N2CC(NC(=O)c3ccc(S(=O)(=O)N4CCOCC4)cc3)CC2=O)c1 (stereo not given),117%
7,COc1ccc(OC)c(NC(=O)CSc2c3c(nc4cc(Cl)ccc24)CCCC3)c1,86%
8,CC1(C)CC(=O)c2cc(-c3nc(-c4ccc(Cl)cc4)cs3)c(=O)n(-c3cccc(F)c3)c2C1,70%
9,CCc1nnc2c3ccccc3nc(N3CCN(c4cc(Cl)ccc4C)CC3)n12,104%
10,CCn1c(SCc2ccccc2)nnc1-c1cccnc1,75%
11,CCOc1ccccc1C(=O)N1CCC(c2nc3ccccc3o2)CC1,80%
12,CCC(O)c1nc2ccccc2n1Cc1cc(C)ccc1C (stereo not given),86%
13,Cc1ccc(-c2nc(-c3cccs3)c(-c3cccs3)[nH]2)cc1,62%
14,CCOc1ccc(C(=O)c2oc3ccccc3c2NC(=O)Cc2coc3cc(C)cc(C)c23)cc1,100%
15,COc1ccc(NC(=O)Cn2c(SCc3ccc(F)cc3)nc3cccnc32)cc1OC,74%
16,O=C(O)c1ccc(-c2nc3ccccc3[nH]2)cc1,86%
17,COc1cccc(Cn2nnc(C(=O)Nc3cc(C)ccc3C)c2N)c1,100%
18,O=C(NCCCc1nc2ccccc2n1Cc1ccccc1Cl)c1ccco1,66%
19,Brc1ccc(-c2nc(N3CCN(c4ccccc4)CC3)c3ccccc3n2)cc1,117%
20,COc1ccc(-c2coc3c2c(C)cc2oc(=O)cc(C)c23)cc1,82%
21,CCOCCCNC(=O)c1ccc(-c2nc(CS(=O)(=O)c3ccccc3)c(C)o2)cc1,66%
22,Cc1ccc(OCC(=O)Nc2ccc3nc(SCC(=O)N4CCOCC4)sc3c2)cc1,86%
